The list is not random: actives were taken first. Their share in the collection is about 4.1%.
MRP reversal – MRP-mediated drug resistance reversal; H69AR cells + 2 uM doxorubicin, CellTiter-Glo, 72 h; differential viability (reversal), % at 10 µM; 85,000 tested, 0.04% active; AID 602;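 active = viability drop by adding the cancer drug above about 55%, with treated viability meeting a 40% cutoff, limit read from the data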;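 also: larger differential means the compound sensitizes cells more to doxorubicin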
CD11b adhes inh – CD11b/CD18-fibrinogen binding inhibition | P05107+P11215 | K562 CD11b/CD18 adhesion to fibrinogen, ATPlite luminescence; Mn2+ added to activate the integrin | 93,000 tested, 0.54% active | inhibition, % at 10 µM;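 active = primary inhibition of 50% or more at 10 µM, then 40% or more on retest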
Pyk2 oligo antag – Pyk2 (human) oligomerization antagonism. Q14289. Q293 cells, Pyk2 FERM NanoBiT luminescence; active compounds read low. z-score (the deposit names both 25 µM and 10 µM). 99,000 tested, 0.83% active;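 active = Z-score of -3 or lower, scaled per plate to the spread of control and sample wells; inactive = z-score above -3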;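 also: negative z-score means lost luminescence so less FERM oligomerization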
Target sequence (Q14289 whole entry, looked up): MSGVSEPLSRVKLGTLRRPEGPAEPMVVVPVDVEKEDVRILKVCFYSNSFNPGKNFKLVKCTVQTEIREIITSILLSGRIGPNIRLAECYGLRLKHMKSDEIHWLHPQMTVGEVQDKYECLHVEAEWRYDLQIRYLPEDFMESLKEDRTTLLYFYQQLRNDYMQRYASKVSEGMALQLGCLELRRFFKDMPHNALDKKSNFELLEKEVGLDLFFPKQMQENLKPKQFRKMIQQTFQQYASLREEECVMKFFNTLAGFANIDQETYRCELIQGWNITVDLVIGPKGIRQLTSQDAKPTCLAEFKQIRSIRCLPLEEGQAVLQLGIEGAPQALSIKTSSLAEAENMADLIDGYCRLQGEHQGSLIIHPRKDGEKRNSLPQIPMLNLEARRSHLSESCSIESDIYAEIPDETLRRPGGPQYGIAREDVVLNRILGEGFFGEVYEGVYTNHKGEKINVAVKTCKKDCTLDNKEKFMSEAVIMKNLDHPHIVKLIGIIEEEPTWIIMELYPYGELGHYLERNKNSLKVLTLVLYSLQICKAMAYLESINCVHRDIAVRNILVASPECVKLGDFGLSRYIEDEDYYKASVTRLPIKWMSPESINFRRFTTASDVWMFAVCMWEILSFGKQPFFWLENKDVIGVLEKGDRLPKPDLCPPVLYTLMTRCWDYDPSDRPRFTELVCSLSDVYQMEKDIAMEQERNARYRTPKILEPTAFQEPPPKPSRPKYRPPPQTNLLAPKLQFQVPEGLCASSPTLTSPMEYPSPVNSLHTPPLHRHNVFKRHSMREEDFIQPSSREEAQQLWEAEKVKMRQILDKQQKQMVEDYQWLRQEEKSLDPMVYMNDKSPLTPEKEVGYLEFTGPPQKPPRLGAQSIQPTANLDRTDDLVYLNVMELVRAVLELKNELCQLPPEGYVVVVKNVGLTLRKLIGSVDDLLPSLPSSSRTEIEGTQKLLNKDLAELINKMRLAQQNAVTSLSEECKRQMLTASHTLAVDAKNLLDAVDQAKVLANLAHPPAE
MRP-1 activ – activates MRP-1. H69AR cells + doxorubicin, viability rescue, CellTiter-Glo. viability increase, % at 10 µM. 140,000 tested, 0.61% active. AID 799;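 active = viability gain under doxorubicin at or above a set limit, the compound median plus 3 SD, cut at about 4.7% in these data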;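 also: MRP-1 overexpressing cells given doxorubicin 25 µM after compound pretreatment; 18-22 h compound pretreatment then 72 h with doxorubicin before readout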
CD11b adhes enh – increases human CD11b/CD18 adhesion to fibrinogen | P05107+P11215 | K562 CD11b/CD18 adhesion to fibrinogen, ATPlite luminescence | activation, % at 10 µM | 93,000 tested, 0.07% active | AID 1499;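 active = 10 µM primary screen giving 50% or more activity, confirmed by 40% or more on retest at that dose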
Cav32 inh – inhibitors of human Cav3.2 T-type calcium channel; B-score at 10 µM; AID 449739; 100,000 tested, 4% active; Cav3.2-expressing cells, Fluo-4 calcium fluorescence FDSS; active compounds read low;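 active = single-dose well whose peak fluorescence ratio is a statistical outlier from its plate by either plate-standardised score or position-corrected B-score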
Large screens that a line does not name were inactive.

Cc1ccc(C(C)C)c(OCc2nnc(SCC(=O)Nc3ncc(C)s3)n2C)c1	none
CCCNC(=O)c1c(N)n(-c2cc(OC)cc(OC)c2)c2nc3ccccc3nc12	Cav32 inh -6.5
Cc1ccc(OCc2ccc(C(=O)Nc3nccs3)o2)cc1	none
CC(=O)C(Sc1ccc2nnc(-c3ccncc3)n2n1)C(C)=O	none (no result: CD11b adhes inh, Pyk2 oligo antag, CD11b adhes enh)
Cc1nn2c(N3CCN(C(=O)c4ccco4)CC3)cc(C(C)(C)C)nc2c1-c1ccccc1	Cav32 inh -6.7 (no result: CD11b adhes inh, Pyk2 oligo antag, CD11b adhes enh)
COc1ccc(S(=O)(=O)N2CCN(CCC(=O)Nc3ccc(F)cc3)CC2)cc1	none (no result: CD11b adhes inh, Pyk2 oligo antag, CD11b adhes enh, Cav32 inh)
COc1ccc(C(=O)Nc2nc(-c3cccs3)cs2)cc1	Cav32 inh -8.9
COc1ccc(CCc2nc(-c3ccc(-n4cccc4)cc3)no2)cc1	CD11b adhes inh 62 (no result: Pyk2 oligo antag)
CCOC(=O)CSc1nc2ccccc2c(=O)[nH]1	none (no result: Pyk2 oligo antag)
Cc1ccc(S(=O)(=O)Oc2ccc3c(c2)O/C(=C\c2cccnc2)C3=O)cc1	Pyk2 oligo antag -3
Cc1ccccc1N(CC(=O)N/N=C/c1ccc(F)cc1)C(=O)c1ccccc1	Cav32 inh -5.6 (no result: MRP reversal)
COc1ccc(-c2ccc(SCC(=O)N3c4ccccc4CC3C)nn2)cc1OC (stereo unspecified)	Pyk2 oligo antag -3.2 (no result: MRP reversal)
CN1/C(=C\C(=O)COC(=O)Cn2nnc(-c3ccccc3)n2)C(C)(C)c2ccccc21	none
CCOc1ccc(NC(=O)CSCc2cnn(-c3ccccc3)c2-n2cccc2)cc1	Cav32 inh -10
Cc1ccc(C)c(S(=O)(=O)Nc2ccccc2C(=O)Nc2ccccc2N2CCOCC2)c1	CD11b adhes inh 50.3, Cav32 inh -4.9 (no result: MRP reversal)
COc1cc(C(=O)OC(C)CN2CCN(C)CC2)cc(OC)c1OC (stereo unspecified)	none
COc1ccccc1NC(=O)N1CCN(c2ccc(F)cc2)CC1	none (no result: CD11b adhes inh, CD11b adhes enh)
CCOc1ccc(NCc2nnc(SCc3ccccc3Cl)n2-c2ccccc2)cc1	Cav32 inh -4.22 (no result: MRP reversal, CD11b adhes inh, CD11b adhes enh)
O=C(O)c1ccc2cccc(Cl)c2c1O	none (no result: Cav32 inh)
CC(C)(C)n1nnnc1C(c1cccnc1)N(Cc1ccccc1)Cc1cccs1 (stereo unspecified)	Pyk2 oligo antag -3.6
COc1ccc(-c2nc3c(c(=O)[nH]c(=O)n3Cc3ccccc3)n2Cc2ccccc2)cc1	Pyk2 oligo antag -3.1, Cav32 inh -6.4 (no result: MRP reversal)
O=C(Nc1ncn[nH]1)c1c(Cl)ccc(Cl)c1Cl	none
FC(F)(F)c1cc(C(F)(F)F)c2ccc(N3CCN(c4ccc(Cl)cc4)CC3)nc2n1	Cav32 inh -7 (no result: MRP reversal, CD11b adhes inh, CD11b adhes enh)
Cc1ccc(OCCn2c(C3CC(=O)N(Cc4ccccc4)C3)nc3ccccc32)cc1 (stereo unspecified)	Cav32 inh -7.3 (no result: Pyk2 oligo antag)
COc1ccccc1NC(=O)N1CCc2[nH]c3ccc(F)cc3c2C1	Cav32 inh -4.2
N#CC(C#N)=NNc1ccc(S(=O)(=O)N2CCCC2)cc1	MRP-1 activ 5.1 (no result: MRP reversal, CD11b adhes inh, Pyk2 oligo antag, CD11b adhes enh, Cav32 inh)
CC1(C)Cc2c(c(N3CCOCC3)nc3sc(C#N)c(N)c23)CS1	none
N#CC1=C(N)NC(SCC(=O)Nc2ccccc2)=C(C#N)C12CCCC2	none (no result: MRP reversal)
COc1ccc(N2CCN(C(c3cccc(OC)c3OC)c3nnnn3C3CCCC3)CC2)cc1 (stereo unspecified)	Cav32 inh -5.41
CCN(CC)c1ccc(/C=c2/sc3nnc(-c4ccccc4C)n3c2=O)cc1	none
COc1ccc(-c2noc(CCC(=O)N(C)c3cccc(C)c3)n2)cc1	Cav32 inh -5.8
COc1cccc(-c2nc(CS(=O)(=O)CC(=O)NCCCOC(C)C)c(C)o2)c1	none
CC(C)n1c(N2CCN(C(=O)N3CCCCC3)CC2)nc2ccccc21	none
CN1CCC(=NNC(=O)C(=O)Nc2ccccc2)CC1	none (no result: MRP reversal)
NC(=O)c1ccsc1NC(=O)c1cc(=O)c2ccccc2o1	none (no result: MRP reversal, CD11b adhes inh, Pyk2 oligo antag, CD11b adhes enh, Cav32 inh)
O=S(=O)(Nc1ccc2c(c1)OCCO2)c1ccc2oc3ccccc3c2c1	Cav32 inh -5.92
CC(C)(C)c1ccc(COC(=O)CNC(=O)CNC(=O)Cc2ccccc2)cc1	none (no result: MRP reversal)
Cc1cc(C)cc(CC(Cc2nc3ccccc3[nH]2)c2nc3ccccc3[nH]2)c1 (stereo unspecified)	Cav32 inh -6.67 (no result: MRP reversal)
CC(=O)Nc1ccc(S(=O)(=O)N2CCC(c3nc4ccc(C)cc4[nH]3)CC2)cc1	none
Cn1c(SCC(=O)OC2CCCCC2)nnc1-c1ccc2c(c1)OCO2	none
Cc1ccc2cc(CN(Cc3cccs3)Cc3nnnn3CC3CCCO3)c(=O)[nH]c2c1C (stereo unspecified)	none
CCOC(=O)/C=C1\SCC(=O)N1CC(O)CN1C(=O)CS/C1=C\C(=O)OCC	none (no result: MRP reversal)
CCCOC(=O)c1ccc(NC(=O)/C=C/c2cccs2)cc1	none (no result: MRP reversal, CD11b adhes inh, CD11b adhes enh, Cav32 inh)
COC(=O)c1ccc(C)c(NC(=O)CCSc2ccc(Cl)cc2)c1	none (no result: MRP reversal, Cav32 inh)
CN1CCN(C(c2ccc(F)cc2)c2nnnn2Cc2cccs2)CC1 (stereo unspecified)	none
CC(C)(C)c1ccc(S(=O)(=O)N2CCC(c3nc4ccc(Cl)cc4[nH]3)CC2)cc1	Cav32 inh -4.6 (no result: CD11b adhes inh, CD11b adhes enh)
O=C(O)c1cc(Cl)c2ccccc2c1O	Cav32 inh -6.71
C#CC[N+](C)(C)CC#Cc1ccc(Cl)cc1	none (no result: MRP reversal, Pyk2 oligo antag, Cav32 inh)
COc1cc(OC)cc(-c2cc(N)n(S(=O)(=O)Cc3ccccc3)n2)c1	none (no result: Pyk2 oligo antag)
O=C1CCCC(NCCCCCCNC2=C([N+](=O)[O-])C(=O)CCC2)=C1[N+](=O)[O-]	none (no result: MRP reversal)
CC(C)CNC(=O)NC(=O)COC(=O)c1ccccc1Sc1ccc(C(F)(F)F)cc1[N+](=O)[O-]	none (no result: MRP reversal, Pyk2 oligo antag, Cav32 inh)
O=C(Cc1cccc2ccccc12)N/N=C/c1ccc(F)cc1	Cav32 inh -4 (no result: MRP reversal, CD11b adhes inh, CD11b adhes enh)
Cn1c(/C=N/c2nc3ccccc3[nH]2)nc2ccccc21	none
Cc1sc2nc(CN(C(=O)c3cccs3)C3CCCC3)[nH]c(=O)c2c1C	Cav32 inh -4.8
COCCN1C(=O)C(O)=C(C(=O)c2ccco2)C1c1cccc(Oc2ccccc2)c1 (stereo unspecified)	Cav32 inh -3.78
COc1ccc(S(=O)(=O)N2CCCN(CCC(=O)Nc3cccc(C(F)(F)F)c3)CC2)cc1	Cav32 inh -4.6 (no result: CD11b adhes inh, CD11b adhes enh)
O=C(Nc1cccc(F)c1)C1CC(=O)N(c2ccc(Br)cc2)C1 (stereo unspecified)	Cav32 inh -5.4 (no result: MRP reversal)
Nc1c(S(=O)(=O)c2cccs2)c2nc3ccccc3nc2n1/N=C/c1cccc(O)c1	Pyk2 oligo antag -3.2
